Drawing on PubChem BioAssay AID1259310 (The Scripps Research Institute Molecular Screening Center, 2017), this text covers normalized activity (activation) for 57 molecules.

“And” between values parts separate entries of the source, which are not always exact repeats. Equal values may be shown once. Screen size: about 650,000 compounds; about 850 (0.13%) were called active. Shown is part of a subset that was picked to be rich in actives. A number with no mark means an inactive call. Rule as the data show it: active = normalized activity above about 1.9%; inactive = the rest.

Sequence of F-box/WD repeat-containing protein 7 (Homo sapiens) (Q969H0 whole entry, looked up): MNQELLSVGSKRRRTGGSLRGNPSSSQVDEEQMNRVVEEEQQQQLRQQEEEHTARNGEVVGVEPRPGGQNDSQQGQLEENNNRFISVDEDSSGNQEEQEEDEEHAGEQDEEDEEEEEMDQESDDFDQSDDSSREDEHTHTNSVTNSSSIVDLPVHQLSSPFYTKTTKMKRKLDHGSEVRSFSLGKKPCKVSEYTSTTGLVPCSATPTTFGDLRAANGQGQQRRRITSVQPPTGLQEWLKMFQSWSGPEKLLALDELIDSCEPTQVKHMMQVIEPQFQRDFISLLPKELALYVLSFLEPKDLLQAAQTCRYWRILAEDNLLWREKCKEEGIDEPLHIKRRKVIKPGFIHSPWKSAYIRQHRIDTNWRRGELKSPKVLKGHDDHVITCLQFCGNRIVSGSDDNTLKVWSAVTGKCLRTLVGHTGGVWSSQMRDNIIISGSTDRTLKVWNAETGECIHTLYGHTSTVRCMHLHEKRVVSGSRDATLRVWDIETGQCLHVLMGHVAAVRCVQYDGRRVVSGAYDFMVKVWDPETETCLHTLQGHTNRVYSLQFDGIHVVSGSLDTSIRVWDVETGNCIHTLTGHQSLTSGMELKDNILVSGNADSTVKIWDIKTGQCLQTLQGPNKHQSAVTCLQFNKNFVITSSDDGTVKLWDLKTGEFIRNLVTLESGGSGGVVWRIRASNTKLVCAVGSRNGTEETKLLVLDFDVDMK

The assay addresses F-box/WD repeat-containing protein 7 (Homo sapiens) (UniProt Q969H0). Nature of the assay: FBW7 E3 ligase activators, primary screen, biochemical, AlphaScreen, human (AID 1259310).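 Also: purified mutant Fbw7 with reduced substrate affinity.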 To be noted: AlphaScreen FBW7–phospho-cyclin E peptide binding, activator screen; at 26.1 µM; stronger effect = higher value.
For `NC(=O)CSc1ccc2nnc(-c3ccccn3)n2n1`, the normalized activity (activation) was 69.7% (active).

As to `COc1cc(C2CC(=O)NC3=C2C(=O)CC(C)(C)C3)cc([N+](=O)[O-])c1O` (configuration not stated), the normalized activity (activation) was -0.34%.

For the molecule `C[C@@H](c1ccccc1)n1c(=O)[nH]c2ncc(-c3ccc(C(=O)N4CCN(C)CC4)cc3)nc21`, the normalized activity (activation) is -0.33%.

As to `Cc1cc(S(=O)(=O)Nc2ccc(Br)cc2)c(C)c(S(=O)(=O)c2ccc(Cl)cc2)c1`, the normalized activity (activation) is 0.11%.

Regarding `COc1ccc(-c2cc(NCCOc3ccccc3)nc(N)n2)cc1`, the normalized activity (activation) was 0.12%.

Regarding `CCCCOc1ccc(/C=C/c2nc3ccccc3c(=O)n2-c2ccc(C)c(C)c2)cc1`, the normalized activity (activation) is -0.23%.

As to `CC(=O)Nc1ccc(Nc2nc(Nc3ccncn3)nc3nc[nH]c23)cc1`, the normalized activity (activation) was 0.11%.

As for `O=C1NC(=O)N(c2ccc(Br)cc2)C(=O)/C1=C\C=C\c1ccco1`, the normalized activity (activation) was -0.18%.

With `COc1cccc2c1OC1(CCN(C(=O)Nc3cccc(F)c3)CC1)OC2`, the normalized activity (activation) is -0.04%.

For `CCC1(C)OC(=O)N(C)C1=O` (configuration not stated), the normalized activity (activation) was 2.13% (active).

Regarding `COc1ccc(C2(O)CC(C(F)(F)F)=NN2C(=O)CCc2ccccc2)cc1` (configuration not stated), the normalized activity (activation) was 0.67%.

On to `C=CCOC(=O)C1=C(C)Nc2c(c(=O)n(C)c(=O)n2C)C1c1ccc2c(c1)OCO2` (configuration not stated), for which the normalized activity (activation) was 0.09%.

Take `O=C(Nc1ccc(I)cc1)OCCCc1ccccc1`: the normalized activity (activation) is 0.21%.

As for `CCSCCOC(=O)C1=C(C)NC2=C(C(=O)CC(c3ccccc3)C2)C1c1ccc(OC)cc1OC` (configuration not stated), the normalized activity (activation) was 2.28% (active).

As for `COc1cccc(C(=O)N2CCc3ccccc32)c1`, the normalized activity (activation) was 0.05%.

On to `CCOc1ccc(Nc2nc(C)c([N+](=O)[O-])c(Nc3ccc(OC)cc3)n2)cc1`, for which the normalized activity (activation) is -0.11%.

In the case of `COC(=O)c1c(OCc2ccncc2)cc(=O)n2c1CCN(CCCSC)CC2`, the normalized activity (activation) was 0%.

As for `CN(C)c1cccc(Nc2cc(C(=O)NC3CC3)c3ccccc3n2)c1`, the normalized activity (activation) is 0.31%.

For the molecule `CCCCSc1ncnc2c1c(-c1ccccc1)cn2-c1ccc(OC)cc1`, the normalized activity (activation) is -0.03%.

Take `CCn1c(=N)n(CC(=O)c2cccc(OC)c2)c2ccccc21`: the normalized activity (activation) was 2.64% (active).

For `CCCc1nn(CC(=O)N(C)C)c(=O)c2cc3ccsc3n12`, the normalized activity (activation) was 3.43% (active).

Turning to `COc1ccccc1-c1cnc2c(NCc3cccs3)nccn12`, the normalized activity (activation) is -0.21%.

Take `O=C1CCCC2=C1C(c1cccnc1)Nc1ccc3ncccc3c12` (configuration not stated): the normalized activity (activation) is -0.33%.

On to `CSCCNC(=O)CCc1nnc(C2(c3ccc(Cl)cc3)CCC2)o1`, for which the normalized activity (activation) was 0.03%.

For the molecule `CCC(C)(C(=O)Nc1ccc2c(c1)OCCO2)N(Cc1ccco1)C(=O)c1ccccc1O` (configuration not stated), the normalized activity (activation) is -0.01%.

For the molecule `COc1ccc(C2CC(c3cccs3)=NN2c2ccccc2)cc1` (configuration not stated), the normalized activity (activation) was 8.78% (active).

As for `CCCCNc1ncc2c(n1)c(=O)c(C#N)c1[nH]c3ccccc3c(=O)n12`, the normalized activity (activation) is 2.15% (active).

In the case of `CC(C)OCCCNC(=O)Nc1cccc(Cl)c1`, the normalized activity (activation) is 0.02%.

For `COc1cccc(OC)c1C(=O)OCC(=O)NC1CCCCC1C` (configuration not stated), the normalized activity (activation) is -0.19%.

On to `CN1CCN(c2nc3c(c(=O)n(C)c(=O)n3C)n2CC(=O)c2ccc(Br)cc2)CC1`, for which the normalized activity (activation) was 0.05%.

`O=C(COC(=O)c1ccccc1F)NCc1ccco1`: the normalized activity (activation) is -0.11%.

On to `Cc1c(C(=O)N2CCCC2)sc2ncn(CC(=O)N3CCCC3)c(=O)c12`, for which the normalized activity (activation) was 0.33%.

With `COc1cccc(NC(=O)Nc2cc(OC)cc(OC)c2)c1`, the normalized activity (activation) was -0.06%.

Turning to `Cc1noc(C)c1-c1nc(N)c2ncn(-c3ccccc3)c2n1`, the normalized activity (activation) is -0.05%.

In the case of `COc1cc(OC)c(C2Nc3cccc4cccc(c34)N2)cc1OC`, the normalized activity (activation) is 1.96% (active).

As for `CC(=O)c1cccc(-c2nc3ncnc(NCCOc4ccccc4)c3[nH]2)c1`, the normalized activity (activation) is 0.01%.

In the case of `COc1ccc2c(c1)c(=O)c1ccccc1n2CC(=O)Nc1ccc(F)cc1`, the normalized activity (activation) was 0%.

Consider `COC(=O)c1ccc2c(c1)N(Cc1c(C)noc1C)C(=O)C(F)(F)O2`, for which the normalized activity (activation) was 0.09%.

With `Oc1ccccc1-c1nc(CI)no1`, the normalized activity (activation) is 0.03%.

For `C=CCn1c(=NC(=O)c2ccccc2[N+](=O)[O-])sc2cc(S(N)(=O)=O)ccc21`, the normalized activity (activation) is 0%.

For `Cc1cccc2sc(NC(=O)c3ccc(S(=O)(=O)N4CC(C)CC(C)C4)cc3)nc12` (configuration not stated), the normalized activity (activation) was 0.22%.

Take `Cc1c(NC(=O)c2ccc(Br)cc2)cccc1-c1nc2ccccc2o1`: the normalized activity (activation) was 0.17%.

Turning to `Nc1nnc(-c2ccc(Cn3c(-c4cncs4)nc4ccccc43)cc2)s1`, the normalized activity (activation) is 0.1%.

As to `Cc1nc2c(C(=O)N3CCCC3)cnn2c(C)c1Cc1ccccc1Cl`, the normalized activity (activation) is -0.09%.

With `CC(=O)N(Cc1cc2cc(C)cc(C)c2[nH]c1=O)CC1CCCO1` (configuration not stated), the normalized activity (activation) was 0.12%.

In the case of `COCC(C)NC(=O)c1ccccc1I` (configuration not stated), the normalized activity (activation) was 0.14%.

In the case of `O=C(COc1cccc([N+](=O)[O-])c1)N/N=C/c1ccc(O)c([N+](=O)[O-])c1`, the normalized activity (activation) was -0.11%.

In the case of `Nc1ccnc2cc(-c3ccccc3)nn12`, the normalized activity (activation) was -0.02%.

As for `Cc1cc(C)c2nc(N=C(N)N)nc(C)c2c1`, the normalized activity (activation) is 1.86% (active).

For the molecule `Fc1ccc(C2CC(c3cccs3)=NN2c2nc(-c3ccccc3)cs2)cc1` (configuration not stated), the normalized activity (activation) is -0.01%.

For `COc1ccc(S(=O)(=O)NCC(=O)Nc2cccc(Br)c2)cc1OC`, the normalized activity (activation) was -0.15%.

As for `CCOC(=O)/C(C#N)=C/c1cc(C)n(-c2ccc(C(=O)OCC)cc2)c1C`, the normalized activity (activation) was -0.1% and -0.13%.

Regarding `COc1ccccc1NS(=O)(=O)c1cccc(NC(=O)c2cc(=O)[nH]c(=O)[nH]2)c1`, the normalized activity (activation) is -0.11%.

`C=CCNC(=O)c1cc2c(=O)n3cccc(C)c3nc2n1C`: the normalized activity (activation) was 0.17%.

On to `CCC(c1nnnn1CCC(C)C)N1CCN(C(=O)c2ccco2)CC1` (configuration not stated), for which the normalized activity (activation) is 2.16% (active).

As to `CC1=C(C#N)C(=O)N(CCCO)C(=O)/C1=C\c1ccc(-c2ccc(Cl)cc2)o1`, the normalized activity (activation) is -0.06%.

As to `COc1c(Cl)cc(Cl)cc1C(=O)Nc1ccccc1[N+](=O)[O-]`, the normalized activity (activation) is -0.17%.
